# Test results: PubChem BioAssay AID492998 (Southern Research Specialized Biocontainment Screening …, 2010)
# The whole screen tested about 2,300 compounds, of which about 550 (24%) were called active. Only a sample is shown. Results with a measured potency or affinity are listed apart. Values without a mark were called inactive. No rule for the calls is given here.
# Test: Vero E6 cell cytotoxicity, dose response, cytotoxicity control for non-replicating M. tuberculosis project, secondary assay (AID 492998);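 also: 100% = vehicle-treated cells and 0% = background wells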
# Settings: series mostly up to 20 µM; viability: at the top concentration
row,Structure (SMILES),viability [%]
1,Cc1ccc(C(=O)O/N=C(\N)c2cccc([N+](=O)[O-])c2)cc1,88.5
2,O=C(OCCCOC(=O)c1ccc([N+](=O)[O-])o1)c1ccc([N+](=O)[O-])o1,99.5
3,CCOC(=O)C1CCN(CCCSc2ccc(Cl)cc2)CC1,98.9
4,Cc1ccc(NC(=O)C2=C(c3ccccc3)S(=O)(=O)CCS2(=O)=O)cc1,94.5
5,C/C(=N\NC(=O)c1cc([N+](=O)[O-])cc([N+](=O)[O-])c1)c1ccco1,97
6,C/C(=N\NC(=O)COc1ccc(C)cc1Br)c1cc([N+](=O)[O-])cs1,84.7
7,O=C(CCN1CCC(c2ccccc2)C1)c1ccccc1 (centres undefined),97.1
8,COC(=O)COc1ccc2c(-c3cccc([N+](=O)[O-])c3)cc(=O)oc2c1,99.4
9,CCOC(=O)c1c(NC(=O)COC(=O)c2ccccn2)sc2c1CCC2,97.1
10,COc1ccc(-c2nnn(CC(=O)OC3CCCCC3)n2)cc1OC,92.8
11,COc1ccc2c(c1)sc(=N)n2C,83.1
12,CCOC(=O)C(C)Oc1cc(Cl)c(C=O)cc1OC (centres undefined),101
13,CC1=NN(c2ccccc2)C(=O)C1C(=O)c1ccccc1 (centres undefined),107
14,O=C(OCc1nc2ccccc2s1)c1ccc(Br)o1,98
15,COc1ccc(N=Cc2nc(-c3ccccc3)oc2OC(C)=O)cc1,99.7
16,Cc1ccc(NC(=O)COC(=O)C(NS(=O)(=O)c2ccc(Cl)cc2)C(C)O)cc1C (centres undefined),98.9
17,O=C(Nc1nnc(-c2ccc(Br)cc2)o1)C1=COCCO1,92.6
18,O=C(Nc1nnc(-c2ccccc2Cl)o1)c1ccco1,109
19,Cc1ccc(C)c(-c2nnc(NC(=O)COc3ccccc3)o2)c1,71.6
20,O=C(Nc1nnc(-c2cc(Cl)ccc2Cl)o1)C1=COCCO1,95.4

row,Structure (SMILES),viability [%]
1,Cc1ccc(-c2nnc(Cc3ccc([N+](=O)[O-])cc3)o2)cc1,104
2,C/C(CC(=O)Nc1ccc(C)c(Cl)c1)=N\NC(=O)c1ccco1,84.7
3,O=C(Nc1nnc(-c2ccc(Br)cc2)o1)c1ccco1,79.3
4,CCc1nnc(NC(=O)CN2CCN(c3ccccc3F)CC2)s1,111
5,CC(C)[C@H]1CN=C2N(C[C@H](C)NC(=O)CCC3CCCCC3)[C@H](Cc3ccc(O)cc3)CN21,93.5
6,COc1ccc(C2=Nc3ccccc3OC2)cc1,96.1
7,O=C(OCC#CCSc1nnc(-c2ccccc2)o1)c1ccco1,97.8
8,Cc1ccnc(NC(=O)COc2ccc3c(c2)CCC3)c1,104
9,COCCCNC(=O)COC(=O)c1ccc(-c2nc3ccccc3s2)s1,95
10,COc1ccc(C(C)=O)cc1COC(=O)c1ccc2ccccc2n1,106
11,CC1Cc2ccccc2N1C(=O)COC(=O)c1ccc(Cl)nc1 (centres undefined),102
12,Cn1c(=O)c2c(=O)cc(NNC(=O)CC#N)[nH]c2n(C)c1=O,110
13,COC(=O)COc1ccc(S(=O)(=O)NCc2ccc3c(c2)OCO3)cc1,106
14,COc1ccc(NCC(=O)N2CCCC2)cc1Cl,119
15,CC1CCc2c(sc3nc(CSc4ncn[nH]4)[nH]c(=O)c23)C1 (centres undefined),89.9
16,CCOC(=O)COc1ccc2c(=O)c(-c3ccccc3)coc2c1,103
17,Cc1ccc2c(c1)C(=O)C(=O)N2CCCOc1ccccc1,96.2
18,C=CCN1C(=O)C2(NNc3ccccc3O2)c2ccccc21 (centres undefined),82
19,O=C(c1ccccc1)n1c(=O)c(F)cn(COCCBr)c1=O,108
20,Cc1cc(C)cc(NC(=O)CCc2ccc(C)o2)c1,97

row,Structure (SMILES),viability [%]
1,CCc1ccc(N=CC2=C(O)CC(c3ccco3)CC2=O)cc1 (centres undefined),95.6
2,C/C(=N/NC(=O)c1ccco1)c1ccc(Br)s1,90.8
3,Cc1ccc(/C=C2\SC(=S)N(C3CCS(=O)(=O)C3)C2=O)o1 (centres undefined),89.5
4,COC(=O)c1ccc(CO/N=C/c2ccc(OC)cc2)o1,99.9
5,CCOC(=O)COc1ccc(C(=O)NC2CCCCC2)cc1,103
6,Cc1nc2ccc(Cl)cc2nc(C)/c1=N\O,88.4
7,O=c1c2c([N+](=O)[O-])cc([N+](=O)[O-])cc2sn1-c1ccc(Br)cc1,77
8,O=c1c2cc(Cl)ccc2nc(-c2ccccc2Cl)n1O,103
9,O=C(Oc1cccc([N+](=O)[O-])c1)c1ccc2c(=O)n3c(nc2c1)CCC3,96.2
10,N/C(=N\OC(=O)c1cccc(Br)c1)c1ccc([N+](=O)[O-])cc1,98.3
11,O=[N+]([O-])c1ccc2nc(SCc3cn4cc(Cl)ccc4n3)[nH]c2c1,91.4
12,CCOC(=O)c1cn(Cc2cccc(Cl)c2)nn1,97.6
13,O=C(O)c1ccccc1C(=O)NNc1ccc(Cl)cc1,104
14,CCCCCC1CC(CC(=O)NC(=S)Nc2ccc([N+](=O)[O-])cc2)C(=O)O1 (centres undefined),104
15,Cc1c(Cl)cccc1NC(=O)C1COc2ccccc2O1 (centres undefined),99.6
16,CCOC(=O)NC(=O)COC(=O)CCCSc1nc2ccccc2s1,104
17,Cn1ccsc1=NC(=O)c1ccccc1F,97.6
18,CCc1ccc(C(=O)NC2CCCCC2)s1,98.3
19,Cc1ccc(Sc2ccc(C=C3C(=O)N(C)C(=O)N(C)C3=O)o2)cc1,93
